Reference: the OligoGym collection

What follows are sequences tested against SLC28A2 (assay: pooled miR-30 sensor sort-seq; sequence = guide strand). Details: shRNA.

Sequence	sensor-assay potency score (higher = more potent)
TTGGACAGTCTGTCCACTCTAC	0.142
TTGAACAATCTGGCGTGTGTTT	-0.953
TCTTCTTGAACAATCTGGCGTG	-0.29
TTGTTGTAGAATCCACAGCAGT	-1.13
ATAGTGATTTGTAAAAACCAGG	-0.831
TTCTTTTTCCATGAGCTCCAGC	-0.532
TTGGTGAAACTTGTGTTTGGGA	-0.24
TTGGGAAGGAGACACAGTCAGC	-1.18

What follows are sequences tested against SLC29A1 in the same assay as above. Details: shRNA.

Sequence	sensor-assay potency score (higher = more potent)
TTTGCTAATGAGGTCCAACTTG	-0.866
TGAATTAATGAGCACGATCTTG	-0.995
TGAAACTCCAGATTCCTCTTTG	-0.131
ATGATAACAGCACAGGCTGTGA	-1.06
TTGCTAATGAGGTCCAACTTGG	-1.11
TTCAAGCTTGAGCTGCTGGTAG	0.0487
ATATTGAAAGTCAAGAAACAGG	-1.17
TTGAGCTGCTGGTAGTAGCGGT	0.0578
TAACGTTCCCAGGTGCTGCTGC	0.232
TCGAAGACCACAGTCAGGTAGC	-0.552
TTGCACAGCAGCAGCAGTGGCA	-0.846
AAATGATAACAGCACAGGCTGT	-0.935
TAGGGTCATGACATTGTTGAAG	-0.605
TTTGTATCTGTCCTGAGGCTGG	-0.764
TCAAGAAACAGGACACAGGAAT	-0.724
TTTCTGATAGCTCCGAGCCACT	-1.47
AAGACCACAGTCAGGTAGCGGC	-0.976
TTGACCTCAACAGTCACGGCTG	0.158
TTGTGAAATACTGAGTGGCCGT	-0.907
TTGAAGATGGCACTGAGAGAGT	-0.713
ATGAAGAAGATGAACCAGGCAT	0.328
AATGTTGCACAGCAGCAGCAGT	-1.2
TCCTTTGCTAATGAGGTCCAAC	-1.65

Each sequence was assayed against SLC29A3 in the same assay as above. Details: shRNA.

Sequence	sensor-assay potency score (higher = more potent)
TTGCATCTCGCTGTCAGCTGGA	0.563
TTGCGGAGTTTGAACATCCAGT	-0.979
TTTGCTTGCATCTCGCTGTCAG	0.244
TTGACATGTTGTAAACAGGAAC	-1.02
TATGACTGGAATATCTGCCTTG	0.374
TTTGAACATCCAGTACTCCTTG	0.313
TTTGTAATAACTCTAGGGCGAA	-1.16
TTGCTTGCATCTCGCTGTCAGC	-1.44
TATTTCTTCTTCAACTGTCTCA	0.0304
